Laboratory results as given in PubChem BioAssay (NCI).
This is part of a sample that, as a whole, favours compounds with a hit. Of some 79,000 tested, about 15% had one in any assay. Unmarked numbers belong to inactive results. Activity calls are given as the source filed them. Cut-off read from the data, not from the text of the source: active = growth inhibition above about 70%; inactive = the rest.

Tests used:
[1] = NCI Yeast Anticancer Drug Screen. Data for the rad50 strain (AID 155);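 note: 0% = growth of vehicle-only cultures of the same strain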; details: S. cerevisiae rad50 strain growth inhibition, stronger effect = higher value
In short: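 Growth of the mutant yeast was measured after compound exposure and referenced to vehicle-treated cultures.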

[2] = NCI Yeast Anticancer Drug Screen. Data for the mec2-1 strain (AID 157); details: S. cerevisiae mec2-1 strain, stronger effect = higher value
In short: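 Growth inhibition is read against vehicle-treated controls after compound exposure of the mec2-1 yeast strain, which is defective in DNA damage repair or cell cycle control.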

[3] = NCI Yeast Anticancer Drug Screen. Data for the sgs1 mgt1 strain (AID 161);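 note: 0% = growth of cultures given vehicle only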; details: S. cerevisiae sgs1 mgt1 strain, stronger effect = higher value
In short: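 Yeast cells carrying a defined DNA-repair defect were exposed to test compounds. Growth inhibition was measured relative to vehicle-treated controls.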

[4] = NCI Yeast Anticancer Drug Screen. Data for the cln2 rad14 strain (AID 165);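 note: 0% = growth equal to vehicle treated cultures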; details: S. cerevisiae cln2 rad14 strain, stronger effect = higher value
In short: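 Growth inhibition, relative to vehicle-treated controls, is the read-out. The test organism is a yeast strain with defined genetic alterations, cln2 rad14.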

[5] = NCI Yeast Anticancer Drug Screen. Data for the bub3 strain (AID 167); details: S. cerevisiae bub3 mutant strain, stronger effect = higher value
In short: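 Whole-cell yeast assay. The mutant strain was incubated with compounds, and growth inhibition was determined by comparison with vehicle-treated cells.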

[6] = NCI Yeast Anticancer Drug Screen. Data for the mlh1 rad18 strain (AID 175); details: S. cerevisiae mlh1 rad18 strain growth inhibition, stronger effect = higher value
In short: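 Cells of a genetically altered yeast strain, deficient in DNA damage repair, were treated with compound. Their growth was then compared with that of vehicle-treated cultures to give inhibition.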

[7] = at 5.0 µM (retest, dose inferred, filed as 0.5)
[8] = at 50.0 µM (retest, dose inferred, filed as 5.0)

| SMILES | growth inhibition [1, 7] | growth inhibition [1, 8] | growth inhibition ([1]; at 50.0 µM) | growth inhibition [2, 7] | growth inhibition [2, 8] | growth inhibition ([2]; at 50.0 µM) | growth inhibition [3, 7] | growth inhibition [3, 8] | growth inhibition ([3]; at 50.0 µM) | growth inhibition [4, 7] | growth inhibition [4, 8] | growth inhibition ([4]; at 50.0 µM) | growth inhibition [5, 7] | growth inhibition [5, 8] | growth inhibition ([5]; at 50.0 µM) | growth inhibition [6, 7] | growth inhibition [6, 8] | growth inhibition ([6]; at 50.0 µM) |
| --- | --- | --- | --- | --- | --- | --- | --- | --- | --- | --- | --- | --- | --- | --- | --- | --- | --- | --- |
| CC(C)=CCC/C(C)=C/CC/C(C)=C/Cc1c(O)c2ccccc2oc1=O | 16% | 94% (active) | 89% (active) | 5% | 97% (active) | 91.5% (active) | 7% | 95% (active) | 89.7% (active) | 29% | 96% (active) | 89.2% (active) | -11% | 95% (active) | 88.3% (active) | -21% | 98% (active) | 89.2% (active) |
| CC12CCCCC1C(=O)C2(Cl)Cl (stereo not given) | -1% | 11% | 11.8% | 1% | 17% | -2.45% | -1% | 48% | 43% | -1% | -4% | 1.65% | 3% | 13% | -3.55% | 1% | 37% | 27.4% |
| COc1c[c]([Hg][O]C(C)=O)c(OC)c(NC(=O)CC(C)=O)[c]1[Hg][O]C(C)=O | 97% (active) | 95% (active) | 89.7% (active) | 99% (active) | 96% (active) | 92.5% (active) | 100% (active) | 93% (active) | 92.5% (active) | 43% | 96% (active) | 90% (active) | 99% (active) | 96% (active) | 90.8% (active) | 95% (active) | 95% (active) | 88.6% (active) |
| COCC(C#N)NC1CC(OC2CC(O)(C(=O)CO)Cc3c(O)c4c(c(O)c32)C(=O)c2c(OC)cccc2C4=O)OC(C)C1O (stereo not given) | 63% | 97% (active) | 91.3% (active) | 29% | 98% (active) | 89% (active) | 52% | 98% (active) | 90.2% (active) | 39% | 96% (active) | 88.7% (active) | 43% | 98% (active) | 92.1% (active) | 44% | 97% (active) | 89.8% (active) |
| N#CCC[CH2][Sn]([Br])([Br])[c]1ccccc1 | 3% | 72% (active) | 43.9% | 23% | 22% | 80.1% (active) | 49% | 49% | 6% | 2% | 11% | 34.5% | -6% | 18% | 89.4% (active) | 8% | 58% | 36.5% |
| C[N+](C)(C)CC1CCCC1=O (stereo not given) | 18% | 70% (active) | 51.6% | 16% | 59% | 21.3% | 13% | 58% | 24.6% | 11% | 34% | 19.2% | 20% | 70% (active) | 8.15% | 21% | 77% (active) | 22.6% |
| NC(=O)/C=C/c1ccc([As]=O)cc1 (stereo not given) | 1% | 25% | 97.8% (active) | 1% | 22% | 98.7% (active) | 0% | 34% | 99.3% (active) | 9% | 3% | 96.5% (active) | 4% | 37% | 98.7% (active) | 5% | 39% | 99% (active) |
| Oc1c(Cl)cc(Cl)cc1Cl.[Cu+2] | 6% | 95% (active) | 99.7% (active) | -28% | 98% (active) | 99.5% (active) | -4% | 94% (active) | 99.8% (active) | -9% | 97% (active) | 98.2% (active) | -10% | 97% (active) | 99.5% (active) | 0% | 98% (active) | 99.3% (active) |
| S=P(OC1CC2CCC1C2)(c1ccccc1)c1ccccc1 (stereo not given) | 83% (active) | 98% (active) | -15.2% | 90% (active) | 99% (active) | 4.1% | 86% (active) | 97% (active) | -0.75% | 87% (active) | 98% (active) | 30.4% | 88% (active) | 97% (active) | -10.6% | 91% (active) | 99% (active) | 1.2% |
| Cc1cc(N(CCCl)CCCl)ccc1CN1CCCN(Cc2ccc(N(CCCl)CCCl)cc2C)C1c1ccc(N(CCCl)CCCl)cc1 | 11% | 97% (active) | 66.2% | 1% | 99% (active) | 21.6% | 3% | 98% (active) | 86.8% (active) | -3% | 98% (active) | 21.4% | 5% | 88% (active) | 30.8% | 33% | 97% (active) | 97.2% (active) |
| CN(C)C(=S)Nc1nnc(NC23CC4CC(CC(C4)C2)C3)s1 | -1% | 61% | 96.7% (active) | -29% | 89% (active) | 96.2% (active) | 15% | 60% | 97.8% (active) | -22% | 94% (active) | 95.6% (active) | 3% | 96% (active) | 93% (active) | -2% | 48% | 97% (active) |
| CCOP(=O)(O)C(Nc1ccc(N=Nc2ccccc2)cc1)c1ccc(C(Nc2ccc(N=Nc3ccccc3)cc2)P(=O)(O)OCC)cc1 (stereo not given) | -4% | 35% | 54% | -6% | 27% | 67.7% | 3% | 37% | 86% (active) | -8% | -6% | 41.3% | -5% | 31% | 57.5% | -5% | 31% | 90.1% (active) |
| CC(=O)Nc1c2sscc-2n(C)c1=O | 98% (active) | 99% (active) | 93.2% (active) | 99% (active) | 100% (active) | 94.9% (active) | 99% (active) | 99% (active) | 94.6% (active) | 98% (active) | 99% (active) | 93.2% (active) | 97% (active) | 99% (active) | 94% (active) | 99% (active) | 99% (active) | 92.7% (active) |
| [Cl][Hg][c]1ccco1 | 99% (active) | 99% (active) | 99.5% (active) | 100% (active) | 99% (active) | 99.5% (active) | 100% (active) | 100% (active) | 99.7% (active) | 99% (active) | 99% (active) | 99% (active) | 100% (active) | 100% (active) | 99.4% (active) | 99% (active) | 99% (active) | 99.2% (active) |
| CCOC(=O)c1[nH]cnc1/N=N/N(C)N | 97% (active) | 98% (active) | 86.8% (active) | 99% (active) | 99% (active) | 92% (active) | 53% | 87% (active) | 90.1% (active) | 28% | 81% (active) | 89.2% (active) | 47% | 88% (active) | 89.5% (active) | 97% (active) | 97% (active) | 90% (active) |
| CC(=O)[O][Sn]([CH3])([CH3])[c]1ccccc1 | 2% | 78% (active) | 81.2% (active) | 3% | 50% | 82.8% (active) | 1% | 92% (active) | 92.5% (active) | -13% | 77% (active) | 74.9% (active) | -6% | 83% (active) | 84.2% (active) | 3% | 94% (active) | 96.3% (active) |
| CC1(C)CC2(c3ccccc3)CC(c3ccccc3)C1C(C(=O)O)C2C(=O)O (stereo not given) | 28% | 99% (active) | 99.2% (active) | 27% | 99% (active) | 99.3% (active) | 10% | 99% (active) | 99.2% (active) | 7% | 99% (active) | 98.8% (active) | 35% | 96% (active) | 98.5% (active) | 17% | 99% (active) | 99.2% (active) |
| CCOC(=O)c1ccc(N=Cc2ccc(N(CCCl)CCCl)cc2C)cc1 | -4% | 15% | 49.5% | 13% | 22% | 16.4% | 14% | 39% | 67.7% | -8% | -15% | 5.3% | -6% | 2% | 17.2% | 25% | 73% (active) | 37.9% |
| COc1cc2c(cc1OC)C(OC)N(C)c1c-2ccc2cc3c(cc12)OCO3 (stereo not given) | 16% | 41% | 3.45% | 9% | 12% | -48% | 7% | 30% | -22.1% | 16% | 33% | 6.7% | 2% | 30% | -40% | 17% | 24% | -21.8% |
| COC1CC2C=C(C)/C=C/C=C/C(=O)NC(c3ccccc3)C/C=C/CCC(O)CC(=O)C2=C1O (stereo not given) | 97% (active) | 99% (active) | 91.5% (active) | 98% (active) | 99% (active) | 92.8% (active) | 99% (active) | 99% (active) | 92.5% (active) | 98% (active) | 99% (active) | 91.3% (active) | 99% (active) | 99% (active) | 88.7% (active) | 98% (active) | 99% (active) | 91.7% (active) |
